Laboratory results taken from PubChem BioAssay (Tox21).
Values without a mark were called inactive. Activity calls are given as the source filed them. Calls follow the shape of the dose curve; as a rule, active = well fitted curve in the direction sought with a large enough effect in the repeat runs; inconclusive = weak or mixed curves; inactive = flat fitted curve, though single readings scatter.

Test: qHTS assay to test for compound auto fluorescence at 535 nm (green) in HepG2 cells (AID 720675)
Details: green autofluorescence 485/535 nm, 1 h; series mostly up to 91.3 µM
Description: National Center for Advancing Translational Sciences [NCATS]
NIH Chemical Genomics Center [NCGC]
U.S. Environmental Protection Agency [EPA]
National Institutes of Environmental Health Sciences [NIEHS]
National Toxicology Program [NTP]
U.S. Food and Drug Administration [FDA]
Compound auto fluorescence often interferes with screening of the compound library against various biological targets and signaling pathways. Some of these compounds may have fluorophoric properties. Such properties may interfere with the assay outputs resulting in false positives and/or negatives. To decrease such complications and ensure the compound activities are relevant in terms of biological response, the Tox21 10K compound library was screened for auto fluorescence.
From the fluorophores used as reporter signals in our screening assays, the auto fluorescence equivalencies of compounds against three fluorophores have been evaluated: Triamterene, Fluorescein and Rose Bengal sodium for blue, green and red fluorescence, respectively. The fluorescence intensities were measured using Excitation/Emission wavelengths at 405/460nm, 485/535nm and 540/590nm for blue, green and red labels, respectively. This assay includes the green fluorescence data.
Tox21 Assay Protocol Summary:
2,000 HepG2 cells in 5 uL of culture medium (MEM containing 10% FBS) per well were dispensed into black wall/clear bottom 1536-well plates using a Multidrop Combi Dispenser (ThermoFisher Scientific, Waltham, MA). The assay plates were incubated overnight at 37 C to allow cell attachment to the well bottom, followed by the transfer of 23 nL compound or DMSO vehicle by a pintool work station (Kalypsys , San Diego, CA). After the assay plates were incubated for 1 hr at 37 C and 5% CO2, fluorescence intensities in the assay plates were measured by an Envision (PerkinElmer, Shelton, CT) plate reader using three labels for measuring blue, green and red fluorescence at […] 460, 535 and 590 nm respectively.
% is scaled to controls: 0 for no effect and ±100 for the full control effect.

| Compound | outcome | fluorescence, % of fluorescein control |
| --- | --- | --- |
| COC(=O)c1ccccc1Cl | inactive | – |
| O=C[C@@H](O)[C@H](O)[C@H](O)CO | inactive | – |
| CN(C)c1cc(NC(=O)CNC(C)(C)C)c(O)c2c1C[C@H]1C[C@H]3[C@H](N(C)C)C(=O)C(C(N)=O)=C(O)[C@@]3(O)C(=O)C1=C2O | inactive | – |
| CCOc1ccccc1OCCN[C@H](C)Cc1ccc(OC)c(S(N)(=O)=O)c1 | inactive | – |
| CCC(C)(C)C | inactive | – |
| CCCCCCCCCCCC(C)=O | inactive | – |
| COc1cc2nc(N3CCN(C(=O)C4CCCO4)CC3)nc(N)c2cc1OC (stereo not given) | inactive | – |
| CCOC(=O)CC(C(C)=O)C(C)=O | inactive | – |
| COc1ccc(Cl)cc1C | inactive | – |
| CCCCOCCCC | inactive | – |
| Cc1nnc(C(=O)NC(C)(C)c2nc(C(=O)NCc3ccc(F)cc3)c(O)c(=O)n2C)o1 | inactive | – |
| Cc1ccc(O)c([N+](=O)[O-])c1 | inactive | – |
| CCCC(=O)OC | inactive | – |
| CNCCc1ccccn1 | – | -0.0784% [at 18.6 µM] |
| CCOC(=O)c1ccc(N(C)C)cc1 | inactive | – |
| CC(=O)Nc1ccc(S(=O)(=O)Nc2cc(C)on2)cc1 | inactive | – |
| CCCCC(CC)COC(=O)CC#N (stereo not given) | inactive | – |
| Cc1ccccc1C#N | inactive | – |
| CC(C)(C)OC=O | inactive | – |
| CC(=O)OC1CCC(C(C)(C)C)CC1 (stereo not given) | inactive | – |

| Compound | outcome | fluorescence, % of fluorescein control |
| --- | --- | --- |
| CCOC(=O)CC | inactive | – |
| O=C1CC2(CCCC2)CC(=O)N1CCNCC1COc2ccccc2O1 (stereo not given) | inactive | – |
| CC(C)OC(=O)C(C(=O)OC(C)C)=C1SC=CS1 | inactive | – |
| Cc1cc(N)no1 | inactive | – |
| O=C(O)Cc1c(Cl)ccc(Cl)c1Cl | inactive | – |
| CC(O)CCCCn1c(=O)c2c(ncn2C)n(C)c1=O (stereo not given) | inactive | – |
| COC(C)(C)CC(C)=O | inactive | – |
| Cc1ccc(OC(=O)CC(C)C)cc1 | inactive | – |
| O=Cc1ccc(C(=O)O)cc1 | inactive | – |
| CC(=O)SC[C@@H](C)C(=O)N1CCC[C@H]1C(=O)N[C@@H](Cc1ccccc1)C(=O)O | inactive | – |
| O=C(O)CCCCCCCCCC(=O)O | inactive | – |
| CC(C)(C)OC(=O)c1ccccc1C(=O)O | inactive | – |
| O=S(=O)(O)CC(O)CCl (stereo not given) | inactive | – |
| CCO/C=C1\N=C(c2ccccc2)OC1=O | inactive | – |
| CC(CC(=O)Cl)CC(C)(C)C (stereo not given) | inactive | – |
| CN(C)CCc1c[nH]c2ccc(C[C@H]3COC(=O)N3)cc12 | inactive | – |
| c1cc2ccc3ccc4ccc5cccc6c(c1)c2c3c4c56 | – | 0.0742% [at 3.72 µM] |
| CC/C=C\CCOC(=O)c1ccccc1 | inactive | – |
| CC12CCCC=C1C(=O)OC2=O (stereo not given) | inactive | – |
| CSC(=O)c1cccc2nnsc12 | inactive | – |
